Data as given in PubChem BioAssay (NCI).
This is part of a sample that, as a whole, favours compounds with a hit. Of some 83,000 tested, about 20% had one in any assay.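 Treatment: one concentration, 48 hours, 96-well format. Scoring: percent growth, with anything below 10 considered active.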 Activity calls are given as the source filed them.

Legend:
Test in all cases: NCI-60 one-dose screen, 48 h (100 = growth as untreated, 0 = no growth, -100 = all killed)
Settings in all cases: 10 µM
[1] = system: SK-MEL-2 melanoma
[2] = system: EKVX NSCLC
[3] = system: SN12C renal
[4] = system: UO-31 renal
[5] = system: TK-10 renal
[6] = system: ACHN renal
[7] = system: CAKI-1 renal
[8] = system: A498 renal
[9] = system: MOLT-4 leukemia
[10] = system: SR leukemia
[11] = system: RPMI-8226 leukemia
[12] = system: OVCAR-8 ovarian
[13] = system: OVCAR-5 ovarian
[14] = system: OVCAR-4 ovarian
[15] = system: SK-OV-3 ovarian
[16] = system: IGROV1 ovarian
[17] = system: OVCAR-3 ovarian
[18] = system: HS 578T breast
[19] = system: NCI/ADR-RES ovarian
[20] = system: CCRF-CEM leukemia

Measured: growth

Oc1[nH]c2ccccc2c1/C=c1/cc2c(c(-c3ccc(C(F)(F)F)cc3)n1)=Nc1ccccc1-2
active: [10] 4.59%
inactive: [1] 55.3% | [2] 52.1% | [3] 79.1% | [4] 56.1% | [5] 56.9% | [6] 32% | [7] 48.4% | [8] 62.6% | [9] 29.6% | [11] 12% | [12] 63.5% | [13] 70.5% | [14] 50.5% | [15] 79% | [16] 71.2% | [17] 20.2% | [18] 74.8% | [19] 31.7%

COC(=O)c1ccc(Cn2ccc(=O)[nH]c2=O)cc1
inactive: [1] 100% | [2] 116% | [3] 104% | [4] 89.3% | [5] 104% | [7] 97.4% | [8] 120% | [20] 92% | [9] 89.3% | [10] 94.1% | [11] 106% | [12] 115% | [14] 109% | [15] 116% | [16] 114% | [17] 130% | [18] 121% | [19] 110%

CN(C)c1ccc2cc(-c3cc4c(oc3=O)-c3ccccc3OC4O)c(=O)oc2c1 (configuration not stated)
inactive: [2] 22.6% | [3] 57.9% | [8] 13.2% | [12] 13.6% | [14] 26% | [15] 28.8%
active: [1] -38.2% | [5] -36.4% | [6] 4.78% | [7] -4.81% | [20] -20.5% | [9] -64.7% | [10] -12.7% | [11] -9.42% | [13] -9.51% | [16] -28.7% | [17] -30% | [18] -7.78% | [19] 0.415%

CC1(C)CC(=O)c2c(nc3ccc(Cl)cc3c2-c2ccccc2)C1
inactive: [1] 81.2% | [2] 95.9% | [3] 92.5% | [4] 66% | [5] 118% | [6] 93.9% | [7] 85.5% | [20] 49.5% | [9] 68.2% | [10] 69.5% | [11] 27.5% | [12] 94.6% | [13] 89.9% | [14] 98.8% | [15] 94.3% | [16] 75.5% | [17] 108% | [18] 158% | [19] 81.9%

CC(=O)Oc1ccc(C2=Cc3ccc(OC(C)=O)cc3OC2C)cc1 (configuration not stated)
inactive: [1] 61% | [2] 56.7% | [3] 66.9% | [4] 18.6% | [5] 82.7% | [6] 10% | [7] 43.6% | [20] 24.3% | [9] 36.7% | [11] 19.5% | [12] 60.9% | [13] 122% | [14] 79.4% | [15] 81% | [16] 55.8% | [17] 33.1% | [18] 42.8% | [19] 25%
active: [10] 8.85%

CCN(CC)CCCOC(=O)Nc1ccccc1Cl
inactive: [1] 101% | [2] 108% | [3] 102% | [5] 98.9% | [6] 108% | [7] 104% | [8] 97.7% | [20] 88.4% | [9] 98% | [10] 101% | [11] 97.3% | [12] 111% | [13] 110% | [14] 115% | [15] 111% | [16] 123% | [17] 124% | [18] 121% | [19] 107%

CC[C@@]1(C(N)=O)CC2C=CC1C2 (some centres not stated)
inactive: [1] 105% | [2] 102% | [3] 102% | [4] 95.5% | [5] 108% | [6] 113% | [7] 103% | [20] 87.9% | [9] 88.3% | [10] 85.8% | [11] 102% | [12] 106% | [13] 113% | [14] 114% | [15] 103% | [16] 123% | [17] 132% | [18] 118% | [19] 113%

COc1ccc(/C=C(\c2cc(OC)c(OC)c(OC)c2)c2nnc(-c3cccs3)o2)cc1
inactive: [1] 81.9% | [2] 78.6% | [3] 84.6% | [4] 89.3% | [5] 75.5% | [6] 75.3% | [7] 66.3% | [8] 71.4% | [9] 87.6% | [10] 78.3% | [11] 83.9% | [12] 47.6% | [13] 99.4% | [14] 26.6% | [15] 62.7% | [16] 71.7% | [17] 82.6% | [18] 43.6% | [19] 66.4%

COc1ccc(-c2nc(SCC(=O)c3ccc(Br)cc3)[nH]c(=O)c2C#N)cc1
inactive: [1] 103% | [2] 107% | [3] 112% | [4] 86.3% | [5] 99.6% | [6] 122% | [7] 99.9% | [8] 78.5% | [9] 96.8% | [10] 94.5% | [11] 104% | [12] 106% | [13] 102% | [14] 120% | [15] 113% | [16] 112% | [17] 99.3% | [18] 96.4% | [19] 110%

COc1ccc2nc(/C=C/c3ccc(N(C)C)cc3)sc2c1
inactive: [1] 101% | [2] 96.9% | [3] 91.4% | [5] 103% | [6] 104% | [7] 97.6% | [8] 71.7% | [20] 82.6% | [9] 77.7% | [10] 86.1% | [11] 104% | [12] 115% | [13] 97.4% | [14] 107% | [15] 197% | [16] 82.5% | [17] 103% | [18] 102% | [19] 93.1%

O=C(NCc1cn(Cc2cccc(Oc3ccccc3)c2)nn1)c1cccnc1Nc1ccccc1
inactive: [1] 55.1% | [2] 58.7% | [3] 50.2% | [4] 54.4% | [5] 85.2% | [6] 54.5% | [7] 48.1% | [8] 19.7% | [9] 38% | [10] 16.3% | [11] 52.7% | [12] 62.6% | [13] 89.1% | [14] 74.9% | [15] 49.6% | [16] 94.1% | [17] 42.1% | [18] 54.7% | [19] 23.6%

CC(C)/C(=N/O)c1ccccc1
inactive: [1] 101% | [2] 102% | [3] 102% | [4] 93.8% | [5] 104% | [6] 107% | [7] 107% | [20] 103% | [9] 94% | [10] 107% | [11] 111% | [12] 110% | [13] 103% | [14] 111% | [15] 122% | [16] 118% | [17] 130% | [18] 118% | [19] 107%

O=C(OCC1OC(n2cc(C(F)(F)F)c(=O)[nH]c2=O)CC1OC(=O)c1ccc([N+](=O)[O-])cc1)c1ccc([N+](=O)[O-])cc1 (configuration not stated)
inactive: [1] 78% | [2] 107% | [3] 43.4% | [4] 50.3% | [5] 86.7% | [7] 38.6% | [8] 60.6% | [9] 77.4% | [10] 60.4% | [11] 71.9% | [12] 66.8% | [13] 82.9% | [14] 88.2% | [15] 63.1% | [16] 82.3% | [17] 74.1% | [18] 88.5% | [19] 88.7%

O=C1/C(=C/c2cccs2)CCC/C1=C\c1cccs1
inactive: [1] 95.8% | [2] 74% | [3] 103% | [4] 75.9% | [5] 78.2% | [6] 101% | [7] 87.4% | [20] 80.9% | [9] 89.1% | [10] 78.1% | [11] 57.5% | [12] 93.2% | [13] 79.5% | [14] 77.9% | [15] 101% | [16] 98.8% | [17] 107% | [18] 95.7% | [19] 88.7%

O=C(COc1ccc(Cl)cc1Cl)Oc1coc(CSc2nc3ccccc3s2)cc1=O
active: [8] -21.3%
inactive: [1] 94.5% | [2] 106% | [3] 92.3% | [5] 107% | [6] 101% | [7] 101% | [20] 88.7% | [9] 86.4% | [10] 98.6% | [11] 87% | [12] 21.3% | [13] 116% | [14] 99.1% | [15] 102% | [16] 64.3% | [17] 114% | [19] 104%
